Compound activity: PubChem BioAssay, National Center for Advancing Translational Sciences (NCATS)
Only some compounds are listed: those with a hit (about 2.4% of all), similar ones and a draw of the others.
D2 ag-1 – D2 dopamine receptor (human) agonism. P14416. HEK293 T-REx D2 cells, calcium flux agonist mode. activation, % at 2 µM. actives 0.53% (n = 340,000). AID 485358;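 active = activation over 3 SD above normal in the single-dose calcium agonist read, cut at about 30% in these data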; also: 0% is about no effect
Target sequence (P14416 whole entry, looked up): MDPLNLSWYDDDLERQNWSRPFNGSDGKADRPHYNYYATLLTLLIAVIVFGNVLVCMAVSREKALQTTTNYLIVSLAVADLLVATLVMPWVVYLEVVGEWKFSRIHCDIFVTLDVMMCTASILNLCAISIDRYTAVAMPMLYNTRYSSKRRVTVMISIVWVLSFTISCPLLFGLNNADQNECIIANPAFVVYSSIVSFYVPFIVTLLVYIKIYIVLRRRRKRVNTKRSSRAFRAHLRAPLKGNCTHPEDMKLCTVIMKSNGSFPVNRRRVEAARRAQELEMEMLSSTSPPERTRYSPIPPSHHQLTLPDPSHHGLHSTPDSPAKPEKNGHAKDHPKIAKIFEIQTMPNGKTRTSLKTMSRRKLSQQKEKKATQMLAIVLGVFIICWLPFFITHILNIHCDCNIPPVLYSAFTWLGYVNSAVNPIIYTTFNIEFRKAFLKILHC
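Calcium-flux readout, 1 cycle/sec over 180 s following compound pin transfer, in inducible HEK293 Trex D2 cells (force-coupled); dopamine controls included. Positive calcium responses during this window marked compounds as potential agonists.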
D2 antagonist – antagonists of human D2 dopamine receptor; actives 2% (n = 340,000); AID 485344; inhibition, % at 10 µM; HEK293 TREx D2 cells, calcium flux, dopamine EC80; in the data active = inhibition above about 30%; inactive = below that, where a call was filed; also: 0% is about no effect
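Dopamine at EC80 is the agonist stimulus; test compounds precede it by 180 s. Calcium flux read kinetically in a force-coupled, inducible HEK293 T-REx D2 cell line.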
D2 PAM-1 – potentiates the human D2 dopamine receptor allosterically | P14416 | DiscoveRx D2 beta-arrestin cells, luminescence, 90 min; 100% = 57 uM dopamine signal | potentiation, % (concentration not given with the values) | actives 0.23% (n = 360,000); in the data active = potentiation above about 50%; inconclusive = mostly about 30% to 49%
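D2 cells co-treated with compound plus 50 nM dopamine (EC20) for 90 min at 37 deg C to detect potentiation. Beta-arrestin recruitment was read as enzyme-fragment luminescence after 1 h at ambient temperature. Full response was set by 57 uM dopamine.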
D2 PAM-2 – D2 dopamine receptor (human) potentiation. P14416. HEK293 T-REx D2, calcium flux, EC20 dopamine potentiation. potentiation, % at 10 µM. actives 0.34% (n = 340,000). AID 485347;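 active = potentiation over 3 SD above the plate norm, cut at about 30% in these data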; also: 0% is about no effect
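Tetracycline-induced Hek293 Trex D2 cells, force-coupled to calcium, loaded with no-wash calcium dye. Compound added with 180 s kinetic read for agonism, then EC20 dopamine and a further 180 s read for potentiation.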
D2 ag-2 – human D2 receptor agonism in beta-arrestin assay; P14416; DiscoveRx PathHunter D2 beta-arrestin, luminescence, 90 min; 100% = 57 uM dopamine signal; activation, % (no concentration beside the values); actives 0.084% (n = 360,000); AID 624465; in the data active = activation above about 40%; inconclusive = between about 15% and that limit
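Agonist mode: compounds alone added to overnight-plated D2 PathHunter cells for 90 min at 37 C, with 57 uM final dopamine (EC100) defining full response. Beta-arrestin recruitment detected by chemiluminescent reagent, read after 1 h at ambient temperature.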
* marks the source's active call; other numbers are inactive results; ? = inconclusive; . = no result shown.

SMILES | D2 ag-1 | D2 antagonist | D2 PAM-1 | D2 PAM-2 | D2 ag-2
COc1ccccc1-c1nn2c(=O)cc(CN3CCN(C(=O)COc4ccccc4Cl)CC3)nc2s1 | 0 | . | . | -10 | .
Cc1ccc(C(C)(C)C)c(OCC(=O)Nc2ccc(Cl)cc2C(=O)c2ccccc2)c1 | 1 | . | . | 3 | .
O=c1c2ccccc2nc(/C=C/c2cccc3ccccc23)n1-c1ccc(Cl)cc1 | . | . | . | 15 | .
COc1ccc(C(=O)C(Cc2ccccc2)N(C)C)cc1 (stereo not drawn) | 1 | 1 | -21 | -3 | -2
CC(C)(C)c1ccc(OCC(=O)Nc2ccc(Cl)cc2C(=O)c2ccccc2)cc1 | 0 | . | . | 2 | .
Clc1ccccc1CN1CCN(c2ccccc2Cl)CC1 | 15 | -25 | -19 | -25 | 3
CCCC12CN3CC(C)(CN(C1)C3c1ccccn1)C2=O (stereo not drawn) | 0 | . | . | 6 | .
CCOC(=O)c1ccccc1C(=O)OCC | . | . | -8 | . | 2
COCCCn1c(N)c(C(=O)OC(C)COC)c2nc3ccccc3nc21 (stereo not drawn) | -1 | 43* | -11 | -2 | -4
C[C@H]1CCC[C@H](O)CCCCCc2cc(O)cc(O)c2C(=O)O1 | 1 | 32* | 2 | 7 | -3
CCCCn1c(NC(=O)c2ccc(Br)o2)c(C(=O)OCC)c2nc3ccccc3nc21 | 37* | -5 | -14 | -16 | -15
Fc1ccc(C(OCCN2CCCC2)c2ccc(Br)cc2)cc1 (stereo not drawn) | 4 | 47* | -16 | -23 | 0
O=[N+]([O-])c1cccc(CN2CCN(Cc3ccc(Br)cc3)CC2)c1 | 2 | 90* | -4 | -23 | -2
COc1cccc(O)c1CN1CCCC(C(=O)c2sccc2C)C1 (stereo not drawn) | 0 | 8 | -32 | -18 | -4
c1ccc2cc(CC3=NCCN3)ccc2c1 | 12 | -16 | -7 | 6 | 1
Cc1cccc(Cn2cccc(C(=O)Nc3cc(C)on3)c2=O)c1 | -1 | . | . | -1 | .
Cc1cccc(-n2nc(C)c3c2NC(=O)CSC3c2ccccc2Cl)c1 (stereo not drawn) | 0 | . | . | 3 | .
O=C(Cc1ccccc1)N1CCN(Cc2ccc([N+](=O)[O-])cc2)CC1 | 0 | 1 | -5 | -2 | -3
Cn1c(O)c(C=Nc2ccc(F)cc2)c(=O)[nH]c1=O | -1 | 35* | 4 | -7 | 0
Cc1cccc(CN2CCN(Cc3ccc(Cl)cc3)CC2)c1 | -1 | 4 | -47 | 11 | -4
COc1ccc(OCC(=O)N2CCN(CCc3ccccn3)CC2)cc1 | 1 | . | . | 8 | .
Cc1ccccc1CN1C(=O)CN=C(c2ccccc2)c2cc(Cl)ccc21 | 2 | . | . | -12 | .
Cc1cc(C)cc(-n2c(/C=C/c3cccc(F)c3)nc3ccccc3c2=O)c1 | 0 | . | . | 7 | .
N#Cc1c(Br)n(C2OC(CO)C(O)C2O)c2ncnc(N)c12 (stereo not drawn) | . | . | ? | . | 70*
CSc1ccc(CN2CCN(c3ccccc3C)CC2)cc1 | 0 | 71* | -15 | -32 | 3
SMILES | D2 ag-1 | D2 antagonist | D2 PAM-1 | D2 PAM-2 | D2 ag-2
COc1ccc(C(CNC(=O)c2ccc3c(c2)CCC3)N(C)C)cc1 (stereo not drawn) | -1 | 80* | -17 | -28 | -4
CN1C[C@H](CNC(=O)OCc2ccccc2)C[C@@H]2c3cccc4c3c(cn4C)C[C@H]21 | 11 | 78* | -26 | -28 | 3
C1=C(c2c[nH]c3ccccc23)CCNC1 | 2 | 42* | . | -16 | .
Cc1cccc(CNCCc2c[nH]c3ccccc23)c1 | 1 | 47* | -8 | -19 | 0
Oc1cc2c(cc1CN1CCN(c3ccc(F)cc3)CC1)OCO2 | 1 | 58* | -23 | -21 | -1
Cc1ccccc1C1=NCC(=S)Nc2ccc(Cl)cc21 | -1 | 41* | -24 | -1 | -7
Cc1nnc(NC(=O)c2cccn(Cc3ccc(Cl)cc3)c2=O)s1 | 1 | . | . | -4 | .
Cc1[nH]c2ccccc2c1CCCNC1CCCCC1 | 1 | 39* | -30 | -26 | -8
COc1cccc(CNCCc2c[nH]c3ccccc23)c1OC | 0 | 52* | -26 | -21 | -3
